# The list is not random: actives were taken first. Their share in the collection is about 3.1%.
# mTORC1 inh: mTORC1 pathway inhibition measured by phospho-rpS6; Potency, µM (titrated, usually from 38.3 µM), for the others: at the highest dose activity change, negative = inhibition, most hits filed as inhibitors; Tsc2-/- p53-/- MEF, phospho-rpS6 immunofluorescence/PI, 24 h; 0.78% of 44,000 active; AID 493208;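 further: potency means the concentration at half of the fitted maximal effect; plate controls were DMSO for no effect and rapamycin for full effect; nearly all actives have a fitted effect of over 50% in size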
#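 Cell-based qHTS: Tsc2-/- p53-/- MEF, 24 h cpd, 37 °C; fix/perm, anti-phospho-S6 Alexa-488 + PI; Acumen 488 nm scan; pS6/PI ratio, % positive cells; rapamycin 7.5 nM = inhibition ref; PI count = viability.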
# S16 F2sN tox: toxic to S16 Pmp22-F2sN Schwann cells; 0.48% of 43,000 active; S16 Pmp22-F2sN Schwann cells viability, CellTiter-Glo, 24 h; Potency, µM (titrated, usually from 57.5 µM), without a hit: at the top dose activity change, negative = cytotoxicity, most hits filed as cytotoxic; further: potency means the concentration at half of the fitted maximal effect; on the % scale 0 is the no-effect control and ±100 the full control effect; nearly all actives have a fitted effect of over 65% in size
#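 Seed 500-1,000 S16 Pmp22-F2sN cells per well in phenol-red-free DMEM with 10% heat-inactivated FBS; pin-add 23 nL compound; incubate 24 h at 37C; add CellTiter-Glo, wait 15 min protected from light; read luminescence.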
# PMP22 txn: modulates PMP22 transcription in S16 Schwann cells | S16 Pmp22-F2sN Schwann cells (luciferase reporters placed in the Pmp22 gene), FLuc/NLuc coincidence luminescence, 24 h | Potency, µM (series often up to 57.5 µM), for the others: at the top dose activity change, negative = inhibition, usual class: inhibitors | 2% of 43,000 active; active means clear falling dose curves in both reporters; inconclusive means both reporters move, but less clearly or upward; inactive means either reporter flat; the % is the NLuc reporter signal; further: potency means the concentration at half of the fitted maximal effect; on the % scale 0 is the no-effect control and ±100 the full control effect
#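 Transcriptional readout in edited S16(c9) cells: two luciferases reported from the Pmp22 locus, measured in turn after 24 h compound incubation.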
# OvCa metastasis: ovarian cancer metastasis inhibition, 3D TME model; SKOV3ip1-GFP adhesion/invasion on 3D omental model, fluorescence; Potency, µM (top dose mostly 45.8 µM), for the others: top-dose activity change, negative = inhibition, actives largely listed as inhibitors; 0.1% of 46,000 active;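 further: potency means the concentration at half of the fitted maximal effect; plate controls were DMSO wells for no effect and tomatine positive control wells for full effect; nearly all actives have a fitted effect of over 65% in size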
#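 qHTS, 4-pt dose (0.36-46 umol/L); SKOV3ip1-GFP, 1,200 cells/well, no FBS; primary omental fibroblast/mesothelial co-culture 48 h pre-grown; 2 h RT + 16 h 37 C; PBS wash, 4% PFA; GFP count 488/509 nm.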
# p53null 39C tox: p53 null cell cytotoxicity, nonpermissive temperature. H1299 p53-null (neo) cells, 39C, ATPlite viability, 24 h. AID 904. Potency, µM (titrated, usually from 46.1 µM), without a hit: at the highest dose activity, negative = cell killing, usual class: cytotoxic. 0.97% of 55,000 active;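 further: potency means the concentration at half of the fitted maximal effect; 0% = DMSO only and -100% = full killing by 100 µM tamoxifen; nearly all actives have a fitted effect of over 50% in size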
#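 Following overnight plating at 37C (600 cells/well), H1299-neo or H1299-p53A138V cells are dosed up to 46 uM. Incubation lasts 24 hr at 39C before ATP detection.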
# p53null 32C kill: p53 null cell cytotoxicity, permissive temperature | 0.62% of 55,000 active | H1299-neo p53 null cells, ATP luminescence, 24 h, 32C | AID 903 | Potency, µM (series often up to 46.1 µM), for the others: top-dose activity change, negative = cytotoxicity, usual class: cytotoxic;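 further: potency means the concentration at half of the fitted maximal effect; 0% = DMSO only and -100% = full killing by 100 µM tamoxifen; nearly all actives have a fitted effect of over 55% in size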
#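 ATP-content luminescence in p53-null H1299-neo cells after 24 h compound exposure (up to 46 uM) at 32C permissive temperature; 0% and 100% killing set by DMSO and 100 uM tamoxifen; Hill-equation AC50.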
# NLuc sat counter: inhibits NanoLuc at saturating substrate, PMP22 counter-screen. shares compounds with PMP22 txn. Secreted NLuc enzyme (filtered S16 cell medium), Nano-Glo luminescence. Potency, µM (top dose mostly 57.5 µM), without a hit: at the highest dose activity change, negative = inhibition, hits mostly inhibitors. 4% of 690 active. AID 1508638; further: potency means the concentration at half of the fitted maximal effect; on the % scale 0 is the no-effect control and ±100 the full control effect
# NLuc Km counter: inhibits NanoLuc under Km conditions, PMP22 counter-screen | Potency, µM (doses to about 57.5 µM), inactives show at the highest dose activity change, negative = inhibition, usual class: inhibitors | shares compounds with PMP22 txn | secreted NLuc enzyme, coelenterazine luminescence, Km conditions | AID 1508639 | 5% of 690 active; further: potency means the concentration at half of the fitted maximal effect; on the % scale 0 is the no-effect control and ±100 the full control effect
# FLuc counter: firefly luciferase enzyme inhibition artifact for PMP22 screen. shares compounds with PMP22 txn. purified P. pyralis FLuc, luminescence, 10 min. Potency, µM (top dose mostly 57.5 µM), for the others: top-dose activity, negative = inhibition, usual class: inhibitors. 690 tested, under 10 active; further: % of control where 0% means no effect
# Target sequence (P08659 whole entry, looked up): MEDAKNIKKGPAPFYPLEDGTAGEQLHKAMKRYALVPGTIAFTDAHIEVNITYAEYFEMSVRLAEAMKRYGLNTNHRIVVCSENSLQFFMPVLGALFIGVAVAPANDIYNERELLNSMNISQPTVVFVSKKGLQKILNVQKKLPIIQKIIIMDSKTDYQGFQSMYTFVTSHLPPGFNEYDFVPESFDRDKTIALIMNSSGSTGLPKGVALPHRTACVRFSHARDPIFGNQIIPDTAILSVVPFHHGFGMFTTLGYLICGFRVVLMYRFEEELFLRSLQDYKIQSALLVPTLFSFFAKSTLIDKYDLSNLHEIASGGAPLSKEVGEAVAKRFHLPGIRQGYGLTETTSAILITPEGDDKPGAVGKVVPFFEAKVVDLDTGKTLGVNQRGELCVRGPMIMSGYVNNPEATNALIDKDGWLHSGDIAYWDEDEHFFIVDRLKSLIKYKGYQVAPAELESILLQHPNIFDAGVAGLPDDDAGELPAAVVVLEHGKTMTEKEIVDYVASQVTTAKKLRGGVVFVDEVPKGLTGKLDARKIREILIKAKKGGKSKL
# S16 F2sN tox cnf: S16 Schwann cell cytotoxicity, confirmatory. AID 1508641. S16 Schwann cells viability, CellTiter-Glo ATP luminescence, 24 h. shares compounds with PMP22 txn. Potency, µM (top dose mostly 57.5 µM), for inactives: top-dose activity change, negative = viability loss, actives largely listed as cytotoxic. 7% of 690 active; further: potency means the concentration at half of the fitted maximal effect; on the % scale 0 is the no-effect control and ±100 the full control effect
# PMP22 txn cnf: confirmation of modulators of PMP22 gene transcription in S16 cells. S16 Schwann cells Pmp22-F2sN, dual luciferase, 24 h. Potency, µM (top dose mostly 57.5 µM), for the others: at the highest dose activity change, negative = inhibition, usual class: inhibitors. 22% of 690 active. shares compounds with PMP22 txn; active means clear falling dose curves in both reporters; inconclusive means both reporters move, but less clearly or upward; inactive means either reporter flat; the % is the FLuc reporter signal; further: potency means the concentration at half of the fitted maximal effect
# PMP22 prot conf: confirmation of modulators of rat PMP22 protein expression; shares compounds with PMP22 txn; S16 Schwann cells Pmp22-HiBiT, luminescence, 48 h; Potency, µM (highest dose often 27.9 µM), without a hit: at the highest dose activity change, negative = inhibition, usual class: inhibitors; 95 tested, under 10 active; AID 1508647
# Target sequence (P25094 whole entry, looked up): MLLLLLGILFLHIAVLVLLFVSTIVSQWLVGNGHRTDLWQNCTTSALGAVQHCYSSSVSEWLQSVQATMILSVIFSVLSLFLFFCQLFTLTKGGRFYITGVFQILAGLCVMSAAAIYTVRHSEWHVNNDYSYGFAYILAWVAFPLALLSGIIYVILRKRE
# * marks the source's active call; other numbers are inactive results; i = inactive; ? = inconclusive; . = no result shown; [ ] = remark or other dose. Unless noted, the call rests on the fitted dose curve; in most records, active means well fitted curve in the direction sought with a large enough effect; inconclusive means small, poorly fitted or top-dose-only effect, or another doubt; inactive means no such curve, though single readings can be large; an effect the other way counts as inactive or inconclusive.
SMILES,mTORC1 inh,S16 F2sN tox,PMP22 txn,OvCa metastasis,p53null 39C tox,p53null 32C kill,NLuc sat counter,NLuc Km counter,FLuc counter,S16 F2sN tox cnf,PMP22 txn cnf,others
Cc1cc(N2CCN(c3cccc(C(F)(F)F)c3)CC2)n2nc(-c3ccccc3C)nc2n1,-5%,2%,16µM*,i,-14%,-6%,?,-19%,-10%,-6%,?,
COC[C@H](NC(=O)c1cnc(C)s1)C(=O)N[C@@H](COC)C(=O)N[C@@H](Cc1ccccc1)C(=O)[C@@]1(C)CO1,.,.,.,-9%,.,.,.,.,.,.,.,
CCOCCCNC(=O)c1cc2c(=O)n(C)c3ccccc3c2n1C,-12%,0%,?,i,-17%,3%,.,.,.,.,.,
Cc1cc(C)c(NC(=O)Cn2c(=O)n(Cc3ccc(C(=O)NCc4ccc5c(c4)OCO5)cc3)c(=O)c3ccccc32)c(C)c1,5.2µM*,?,11µM*,-7%,?,-12%,-6%,4%,2%,27µM*,8.9µM*,
COc1ccc(C)cc1Nc1c2c(nc3ccccc13)CCC2,?,-15%,11µM*,0%,16µM*,-10%,?,-19%,2%,-7%,?,
CCCCS(=O)(=O)c1nc(-c2ccc(Br)cc2)cc(-c2ccccc2)c1C#N,5.2µM*,?,6.8µM*,-26%,28%,20%,-12%,3%,4%,-12%,9.3µM*,PMP22 prot conf=98%
CC(=Cc1ccccc1)C=C1SC(=S)N(CC(=O)O)C1=O,.,.,.,3%,.,.,.,.,.,.,.,
NC(=O)c1ccc(N(C(N)=O)c2c(F)cccc2F)nc1-c1ccc(F)cc1F,.,.,.,7%,.,.,.,.,.,.,.,
O=C(NCc1ccccc1)[C@H](Cc1ccccc1)NC(=O)[C@@H]1O[C@@H]1C(=O)NCCc1ccc(O)cc1,.,.,.,-5%,.,.,.,.,.,.,.,
Cc1cc(Br)cc2c1N(Cc1ccccc1OC(C)C)C(=O)C2=O,?,?,9.5µM*,?,?,?,?,?,-21%,?,15µM*,
Cc1ccccc1OCC(=O)Nc1ccccc1C(=O)OCc1cc(=O)n2nc(C3CC3)sc2n1,4%,5%,2.5µM*,0%,6%,4%,-8%,4%,-1%,-3%,-20%,
Cc1ccc(CNC(=O)c2ccc(-c3nc(CS(=O)(=O)c4ccc(C)cc4)c(C)o3)cc2)cc1,2%,?,13µM*,3%,11%,1%,-4%,1%,-3%,2%,-32%,
Cc1ccc(/C=C/c2onc(C)c2S(=O)(=O)N2CCC(C(=O)Nc3cccc(C#N)c3)CC2)cc1,-16%,18%,12µM*,i,-4%,12%,-2%,7%,7%,14%,-16%,
O=C1CSC(=O)N1C(CCc1ccncc1)COc1ccc(-c2cccc([N+](=O)[O-])c2)cc1 (centres undefined),.,.,.,-1%,.,.,.,.,.,.,.,
CCOCCc1nn2c(=O)cc(COC(=O)c3ccccc3NC(=O)CC(C)C)nc2s1,6%,-2%,?,12%,-9%,-10%,.,.,.,.,.,
O=C(Nc1ccc2nc(SCC(=O)N3CCCC3)sc2c1)c1cccc(Cl)c1,-10%,0%,-32%,-7%,?,-26%,.,.,.,.,.,
COc1ccc2oc(=Nc3ccccc3)c(-c3nc4ccccc4[nH]3)cc2c1,.,.,.,.,.,11µM*,.,.,.,.,.,
Cc1cc(OCCCS(C)(=O)=O)cc(C)c1-c1cccc(COc2ccc3c(c2)OC[C@H]3CC(=O)O)c1,.,.,.,-9%,.,.,.,.,.,.,.,
COc1cc(C2CC(=O)Nc3cc4c(cc32)OCCO4)cc(Br)c1OC (centres undefined),?,?,0.67µM*,i,-9%,16%,-4%,-8%,4%,-4%,?,
COc1ccccc1Nc1c2c(nc3ccc(NC(=O)/C=C/c4cccc(OC)c4OC)cc13)CCCC2,4.1µM*,25µM*,11µM*,-14%,?,-10%,-6%,4%,2%,?,7.7µM*,PMP22 prot conf=38%
Cc1cc(C)cc(NC(=O)Cn2c(=O)n(CC(=O)NCCc3ccccc3)c(=O)c3ccccc32)c1,-3%,-4%,?,1%,?,?,.,.,.,.,.,
Cc1cc(Br)ccc1NC(=O)C1CCCN(S(=O)(=O)c2cccc3nonc23)C1 (centres undefined),-16%,13%,?,i,-21%,-7%,.,.,.,.,.,
COc1cc(NS(=O)(=O)c2cc(Br)cc3c2N(C(=O)C2CC2)CC3)cc(OC)c1,?,-19%,3.6µM*,0%,?,7.9µM*,14µM*,?,0%,?,18µM*,
Cc1ccc([N+](=O)[O-])cc1S(=O)(=O)N(C)N=Cc1cnc2ccc(Br)cn12,.,.,.,24%,.,.,.,.,.,.,.,
CCS(=O)(=O)c1ncc(Cl)c(C(=O)Nc2c(C(=O)c3ccc(C)cc3)oc3ccccc23)n1,-5%,?,2.1µM*,-9%,4%,-4%,-7%,?,2%,?,9.3µM*,PMP22 prot conf=-24%
Cc1ccc(Cn2c(=O)n(CC3CCC(C(=O)N4CCOCC4)CC3)c(=O)c3sccc32)cc1 (centres undefined),3%,4%,9%,-9%,10%,-6%,.,.,.,.,.,
CCOC(=O)c1c(C)[nH]c(CCC(=O)NCCCN2CCN(c3cc(Cl)ccc3C)CC2)c1C,?,?,15µM*,?,-36%,12%,-11%,4%,-3%,?,?,

# Screening data from PubChem.
